# Results published in PubChem BioAssay.
# Activity calls are given as the source filed them.
# Key:
# Albumin (Bos taurus) = Albumin (Bos taurus) (UniProt P02769); test: compounds binding labelled BSA control protein – biochemical, small-molecule microarray, Alexa647 label, 635/667 nm fluorescence, artefact control for SMM control protein annotation, profiling panel (AID 1118); conditions: BSA-A647 binding, fluorescence 635 nm, higher = more signal;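 further: score merges 667 nm emission intensity and signal-to-noise per printed compound spot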
# [1] = probe aXIP binding to arrayed compounds – biochemical, NeuroSMM set, 635/667 nm fluorescence, primary screen (AID 1119); conditions: small-molecule microarray, higher = more signal, called active from +8 up or from −8 down;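 further: probe is the protein aXip251-270 applied at 1 µg/mL to compound-printed slides; binding of probe to printed compounds measured as 667 nm fluorescence plus signal to noise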
# [2] = probe aNOTCH3 binding on compound microarray – biochemical, small-molecule microarray, 635/667 nm fluorescence, primary screen (AID 1120); conditions: higher = more signal;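 further: probe is a biotin-tagged antibody raised against NOTCH3 rather than NOTCH3 protein; score merges spot fluorescence near 667 nm with spot signal to noise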
# [3] = probe aNOTCH2 binding on compound microarray – biochemical, small-molecule microarray, 635/667 nm fluorescence, primary screen (AID 1121); conditions: higher = more signal;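 further: score merges feature fluorescence read at 667 nm with its signal to noise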
# [4] = target: Carbonic anhydrase 2 (Homo sapiens) (UniProt P00918); test: compounds binding carbonic anhydrase 2 – biochemical, small-molecule microarray, Alexa647-labelled CAII, profiling panel (AID 1122); conditions: CAII-A647 binding fluorescence, higher = more signal
# [5] = COS7 lysate on small-molecule microarray, probe aHis, 635 nm (AID 1123); conditions: COS7 cell lysate, fluorescence, higher = more signal;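 further: z-score combines 667nm fluorescence intensity with signal-to-noise per printed compound spot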
# [6] = probe aLAP1 signal on lysate-treated microarray – cell lysate, small-molecule microarray, COS7 lysate, primary screen (AID 1124); conditions: probe aLAP1, fluorescence, higher = more signal;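 further: lysate comes from COS7 cells expressing LAP1 and is applied at 0.3 µg/mL; score merges spot fluorescence near 667 nm with signal-to-noise over triplicate slides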
# Sam68 (KHDRBS1) = test: compounds binding KHDRBS1 protein – biochemical, small-molecule microarray, 635 nm fluorescence, primary screen (AID 1125); conditions: higher = more signal;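 further: score merges 667 nm channel intensity with signal to noise over triplicate slides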
# [7] = tested on: Chordin-like protein 2 (CHRDL2); test: compounds binding chordin-like 2 – biochemical, small-molecule microarray, 635 nm fluorescence, primary screen (AID 1126); conditions: fluorescence 635 nm, higher = more signal;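 further: printed compound slides probed with Chrdl2 protein at 4 µg/mL for 1 h at 4 C; score merges 667 nm emission intensity with signal to noise over three replicate slides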
# [8] = target: Concanavalin-A (Canavalia ensiformis) (UniProt P02866); test: compounds binding concanavalin A lectin – biochemical, small-molecule microarray, Alexa647 label, 635 nm, artefact control for SMM control protein annotation, primary screen (AID 1127); conditions: ConA-A647 binding fluorescence, higher = more signal;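 further: z combines 667 nm emission intensity with signal-to-noise across three replicate slides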
# Chain of Concanavalin-A (Canavalia ensiformis) (P02866 whole entry, looked up): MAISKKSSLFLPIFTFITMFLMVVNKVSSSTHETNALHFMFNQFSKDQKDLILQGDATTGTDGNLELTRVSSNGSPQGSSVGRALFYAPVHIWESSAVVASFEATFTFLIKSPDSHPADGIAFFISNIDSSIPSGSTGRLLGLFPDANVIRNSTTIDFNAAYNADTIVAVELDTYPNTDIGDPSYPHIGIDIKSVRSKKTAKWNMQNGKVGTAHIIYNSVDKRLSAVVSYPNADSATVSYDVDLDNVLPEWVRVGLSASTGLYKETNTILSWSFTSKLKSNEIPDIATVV
# Chain of Albumin (Bos taurus) (P02769 whole entry, looked up): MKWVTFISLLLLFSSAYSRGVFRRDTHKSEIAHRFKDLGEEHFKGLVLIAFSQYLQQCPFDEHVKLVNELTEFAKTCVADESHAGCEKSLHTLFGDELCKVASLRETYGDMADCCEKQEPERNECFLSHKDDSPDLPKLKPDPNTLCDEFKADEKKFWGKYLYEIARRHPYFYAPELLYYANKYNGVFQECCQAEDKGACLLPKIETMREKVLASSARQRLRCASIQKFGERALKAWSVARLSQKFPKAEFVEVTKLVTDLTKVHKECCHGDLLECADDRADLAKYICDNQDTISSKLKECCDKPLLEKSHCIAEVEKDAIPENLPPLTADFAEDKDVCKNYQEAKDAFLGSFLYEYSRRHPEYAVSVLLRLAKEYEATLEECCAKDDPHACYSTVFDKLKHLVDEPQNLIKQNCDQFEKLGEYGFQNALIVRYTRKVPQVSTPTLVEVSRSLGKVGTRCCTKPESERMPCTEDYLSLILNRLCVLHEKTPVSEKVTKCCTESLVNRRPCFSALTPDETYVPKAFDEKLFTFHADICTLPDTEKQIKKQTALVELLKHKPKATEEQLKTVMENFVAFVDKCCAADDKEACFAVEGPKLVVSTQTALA
Structure (SMILES),composite z-score (Albumin (Bos taurus)),composite Z-score [1],composite z-score [2],composite z-score [3],composite z-score [4],composite z-score [5],composite z-score [6],composite z-score (Sam68 (KHDRBS1)),composite z-score [7],composite z-score [8]
CO[C@H]1O[C@H](CO)[C@@H](OC(=O)CCc2ccccc2)[C@@H]2OC(=O)[C@@H](Cc3ccccc3)C/C=C/C[C@H](Cc3ccccc3)C(=O)O[C@@H]12,0.0544,-0.0061 (inactive),-0.0014,-0.0861,0.116,0.88,0.338,1.13,0.0642,0.6
COCCOC(=O)N1C(=O)[C@@]2(c3cc(C#CCNC(N)=O)ccc31)[C@H](C(N)=O)[C@H]1C(=O)O[C@H](c3ccccc3)[C@H](c3ccccc3)N1[C@@H]2c1ccccc1OCCO,0.222,-0.327 (inactive),0.133,0.0065,0.3,1.4,0.521,1.05,0.743,1.06
C#CCN(Cc1ccccc1Br)[C@H](/C=C/c1ccccc1)[C@@H](O)Cc1ccccc1,-0.33,0.258 (inactive),-0.226,-0.167,-0.128,0.222,0.163,0.446,0.129,-1.01
COC(=O)[C@@]1(Cc2ccc(OC)cc2)[C@H]2c3cc(C(=O)N4CCCC4)n(CCc4c[nH]c5ccc(O)cc45)c3C[C@H]2CN1C(=O)c1ccccc1,0.863,0.714 (inactive),0.298,0.0409,0.774,2.05,0.441,1.34,-0.135,0.992
CCOC(=O)C1=C[C@@H](C(C)(C)C)N(S(=O)(=O)c2ccc(C)cc2)[C@H]1c1cccc2ccccc12,0.261,0.592 (inactive),0.0327,-0.101,0.312,1.76,0.0493,1.05,-0.516,1.05
[N-]=[N+]=Nc1ccccc1[C@@H]1OC(c2ccc(OCCCO)cc2)=N[C@]1(Cc1ccccc1)C(=O)N1CCCCC1,0.712,0.254 (inactive),0.22,-0.108,0.415,1.94,1.36,1.29,-0.365,0.948
CC[C@@H]1C=C(C(=O)O)[C@H](c2ccccc2)N1S(=O)(=O)c1ccc(C)cc1,1.08,-0.12 (inactive),0.191,0.0167,0.8,2.24,1.38,0.95,-0.535,1.12
CC(C)c1ccc(NN2C(C(O)c3ccc(F)cc3)C=CC3C(=O)N(c4ccccc4)C(=O)C32)cc1 (stereo not given),0.839,0.131 (inactive),0.378,0.0147,0.378,2.79,0.846,1.31,-0.0773,1.1
O=C1CS(=O)(=O)C(c2cccc([N+](=O)[O-])c2)N1c1ccccc1 (stereo not given),0.501,1.11 (inactive),0.482,0.48,0.787,0.904,0.85,0.329,0.527,0.353
CN(C)CCCCCCNC(=O)[C@@H]1C[C@@H]2C(=O)N3CCC[C@H]3C(=O)N2[C@@H]1c1cccc(OCCO)c1,-0.694,0.759 (inactive),0.278,-0.13,0.591,2.73,0.87,1.31,1.42,1.13
CCCC[C@@H](O)C1=C(COc2ccccc2)C[C@H]2C(=O)N(Cc3ccccc3)C(=O)[C@H]2[C@H]1CO,0.0031,-0.861 (inactive),-0.287,-0.0795,0.099,0.523,-0.523,0.426,0.228,0.395
O=C(NCCN1CCOCC1)[C@@H]1c2ccccc2C(=O)N(C2Cc3ccccc3C2)[C@H]1c1ccc(CO)cc1,0.268,-0.27 (inactive),-0.223,0.0129,0.498,0.866,1.77,1.01,-0.419,0.466
COC(=O)[C@@]1(Cc2ccc(OC)cc2)[C@H]2c3cc(C(=O)N(C)C)n(Cc4ccc(OC(F)(F)F)cc4)c3C[C@H]2CN1C(=O)c1ccccc1,0.953,0.255 (inactive),0.11,0.141,0.822,1.74,-0.0771,-0.264,-0.899,-0.467
[N-]=[N+]=Nc1ccccc1C[C@]1(C(=O)NCCN2CCOCC2)COC(c2ccc(OCCCO)cc2)=N1,0.18,-0.34 (inactive),-0.0745,0.0328,0.348,1.87,1.26,1.15,0.376,1.1
NC(=O)[C@@]1(Cc2ccccc2)COC(c2ccc(OCCCO)cc2)=N1,0.456,0.08 (inactive),-0.0647,0.513,0.815,2.91,-0.238,-0.442,-0.165,-0.978
COC(=O)C1=CC(CCCO)=CC(c2ccc(CN3CCCC3)cc2)N(Cc2cccc(OC(F)(F)F)c2)C=C1C(=O)OC (stereo not given),0.996,0.29 (inactive),0.133,-0.0502,0.387,2.21,0.612,1.3,-0.551,1.11
CC(C)NC(=O)[C@@]1(c2ccc([N+](=O)[O-])cc2)CC(=O)N(C2CCCCC2)[C@@H]1c1ccc(CO)cc1,0.807,-0.107 (inactive),0.325,-0.245,0.729,2.17,0.94,1.26,-0.0413,1.02
C=CC[C@]1(C(=O)N2CCCCC2)N=C(c2ccc(OCCCO)cc2)O[C@H]1c1ccccc1CN=[N+]=[N-],0.472,0.256 (inactive),0.405,-0.147,0.69,2.31,0.817,1.3,-0.406,1.1
COc1ccc([Si](C)(C)[C@@H]2[C@@H](CC(=O)N3Cc4ccccc4C[C@H]3CO)O[C@]3(C(=O)N(Cc4ccc(N5C(=O)c6cccc7cccc5c67)cc4)c4ccccc43)[C@H]2C)cc1,-0.604,0.535 (inactive),0.171,-0.0728,0.351,1.25,-0.0469,1.31,1.18,0.988
O=C1C[C@]2(c3ccc([N+](=O)[O-])cc3)C(=O)N(C3CC3)c3cc(CO)ccc3[C@H]2N1CC12CC3CC(CC(C3)C1)C2,0.393,-0.571 (inactive),-0.213,-0.0357,0.76,0.422,0.401,-0.183,-0.201,0.176
CC1CC/C=C\[C@H]2OC34C=CCN(C(C)(C)C)C(=O)[C@H]3N(CCCCCO)C(=O)[C@@H]4C2C(=O)O1 (stereo not given in full),-0.0891,-0.838 (inactive),-0.219,-0.153,0.887,-0.658,-0.55,-0.883,-1.34,-2.1
CCCCC(CC)C(O)C1C=CC2C(=O)N(c3ccccc3)C(=O)C2N1Nc1ccccc1F (stereo not given),0.468,-0.243 (inactive),0.225,-0.153,0.749,2.75,0.51,1.12,-0.904,0.0845
COc1cccc(C)c1NC(=O)O[C@H]1[C@H](OC(=O)Nc2ccc3c(c2)OCO3)[C@@H](OC(=O)Nc2ccc3c(c2)OCO3)[C@@H](OC)O[C@@H]1CO,0.48,0.525 (inactive),0.508,-0.0714,0.43,2.53,1.29,1.29,0.492,0.66
C[N+](C)(C)CCCCCCNC(=O)[C@@H]1C[C@@H]2C(=O)N3CCC[C@H]3C(=O)N2[C@@H]1c1ccc(O)cc1,-0.245,0.05 (inactive),0.0591,-0.118,0.684,1.47,0.326,0.904,1.41,0.818
CCOC(=O)C[C@H]1[C@H](OC(=O)c2ccc(C(=O)c3ccccc3)cc2)[C@@H](NC(=O)c2ccc(-c3ccccc3)cc2)c2cc(OCCCO)ccc2N1C(=O)Cc1ccc(OC)cc1,0.519,-0.153 (inactive),0.16,0.121,0.177,0.93,0.0285,0.512,-0.0479,0.458
Cc1ccc(S[C@]2(C(=O)NCC(F)(F)F)CC(=O)N(Cc3cc(C(F)(F)F)cc(C(F)(F)F)c3)[C@@H]2c2ccc(CO)cc2I)cc1,0.803,0.439 (inactive),-0.291,-0.164,0.14,0.869,-0.0008,-1.47,-1.54,-0.41
CCOC(=O)C[C@H]1[C@H](OC(=O)c2ccccc2-c2ccccc2)[C@@H](NC(=O)c2ccc3ccccc3c2)c2cc(OCCCO)ccc2N1C(=O)c1ccccc1,0.5,-0.0287 (inactive),0.138,-0.206,0.355,0.462,-0.0843,0.735,0.578,0.215
